In article PMC12820563, “FoxP3 forms a head-to-head dimer in vivo and stabilizes its multimerization on adjacent microsatellites”:
Whole data set: some 16,000 sequences, median “rpm ratio (pull-down/input)” near 0.94, cut for the highest 2% near 1.7. What follows is part of a selection rich in the highest values, with near analogues and random picks from the rest.

These sequences were tested against T1, MBP-FoxP1dN (Mus musculus, UniProt P58462 326-579) (assay: PD-seq (MBP pull-down with sequencing); 20 mM Tris-HCl pH 7.5, 100 mM NaCl, 1.5 mM MgCl2, 0.4 uM protein, 0.1 uM dsDNA library, 30 min, room temperature, amylose pull-down; high values mean tight binding). Details: protein: recombinant; tags: His6-MBP; chain copies: 2; dsDNA, one strand shown.
T1 sequence: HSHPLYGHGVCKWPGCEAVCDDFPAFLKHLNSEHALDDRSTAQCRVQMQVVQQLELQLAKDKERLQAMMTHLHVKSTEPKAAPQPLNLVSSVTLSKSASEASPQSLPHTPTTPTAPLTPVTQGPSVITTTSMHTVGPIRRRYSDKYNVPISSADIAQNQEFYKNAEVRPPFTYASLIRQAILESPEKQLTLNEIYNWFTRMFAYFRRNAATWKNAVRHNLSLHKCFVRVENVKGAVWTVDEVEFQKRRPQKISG
Summary of the method: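 The N-terminus-lacking fragment of mouse FoxP3 or FoxP1 carried a His6-MBP tag and was expressed in E. coli. At 0.4 µM it was incubated with 0.1 µM Klenow-filled degenerate double-stranded DNA library for 30 min at room temperature in Tris pH 7.5 buffer with NaCl and MgCl2, and complexes were caught on amylose resin, washed three times, released with proteinase K, PCR-barcoded and Illumina-sequenced. Binding is reads-per-million enrichment of pull-down over input with replicates pooled.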
In the case of “GATGATTGTTCTCCCAGCTGATGAATTCAGTCTATCGAGTAAACAAATTTTCCTAATCTTTCTGTTCAAGCGCCATCTAC”, the binding signal is reported as 0.905 RPM ratio (pull-down/input). With “GATGATTGTTCTCCCAGCTGATGAATTGATCTAATCGAGTAAACAAATTTTCCTAATCTTTCTGTTCAAGCGCCATCTAC” the binding signal was 1.19 RPM ratio (pull-down/input). “GATGATTGTTCTCCCAGCTGATGAATTCTCAGGGTCGAGTAAACAAATTTTCCTAATCTTTCTGTTCAAGCGCCATCTAC” was tested, and the binding signal was 0.745 RPM ratio (pull-down/input). For “GATGATTGTTCTCCCAGCTGATGAATTAATTTCCTCGAGTAAACAAATTTTCCTAATCTTTCTGTTCAAGCGCCATCTAC”, the binding signal was 0.884 RPM ratio (pull-down/input). In the case of “GATGATTGTTCTCCCAGCTGATGAATTTACGATCTCGAGTAAACAAATTTTCCTAATCTTTCTGTTCAAGCGCCATCTAC”, the binding signal is reported as 1.15 RPM ratio (pull-down/input). With “GATGATTGTTCTCCCAGCTGATGAATTAAAAATATCGAGTAAACAAATTTTCCTAATCTTTCTGTTCAAGCGCCATCTAC” the binding signal was 1.35 RPM ratio (pull-down/input). In the case of “GATGATTGTTCTCCCAGCTGATGAATTGAGTGATTCGAGTAAACAAATTTTCCTAATCTTTCTGTTCAAGCGCCATCTAC”, the binding signal is reported as 0.981 RPM ratio (pull-down/input). “GATGATTGTTCTCCCAGCTGATGAATTATGAATTTCGAGTAAACAAATTTTCCTAATCTTTCTGTTCAAGCGCCATCTAC” was tested, and the binding signal was 1.03 RPM ratio (pull-down/input). “GATGATTGTTCTCCCAGCTGATGAATTTGTAACATCGAGTAAACAAATTTTCCTAATCTTTCTGTTCAAGCGCCATCTAC” was tested, and the binding signal was 1.45 RPM ratio (pull-down/input). In the case of “GATGATTGTTCTCCCAGCTGATGAATTTTTTACCTCGAGTAAACAAATTTTCCTAATCTTTCTGTTCAAGCGCCATCTAC”, the binding signal is reported as 0.943 RPM ratio (pull-down/input). For “GATGATTGTTCTCCCAGCTGATGAATTGTTGATTTCGAGTAAACAAATTTTCCTAATCTTTCTGTTCAAGCGCCATCTAC”, the binding signal was 2.42 RPM ratio (pull-down/input). In the case of “GATGATTGTTCTCCCAGCTGATGAATTGCATCCCTCGAGTAAACAAATTTTCCTAATCTTTCTGTTCAAGCGCCATCTAC”, the binding signal is reported as 1.46 RPM ratio (pull-down/input). In the case of “GATGATTGTTCTCCCAGCTGATGAATTCTGTTTATCGAGTAAACAAATTTTCCTAATCTTTCTGTTCAAGCGCCATCTAC”, the binding signal is reported as 2.76 RPM ratio (pull-down/input). For “GATGATTGTTCTCCCAGCTGATGAATTTAGTTTTTCGAGTAAACAAATTTTCCTAATCTTTCTGTTCAAGCGCCATCTAC”, the binding signal was 1.19 RPM ratio (pull-down/input). For “GATGATTGTTCTCCCAGCTGATGAATTAAATGTATCGAGTAAACAAATTTTCCTAATCTTTCTGTTCAAGCGCCATCTAC”, the binding signal was 1.4 RPM ratio (pull-down/input). With “GATGATTGTTCTCCCAGCTGATGAATTTGTTTACTCGAGTAAACAAATTTTCCTAATCTTTCTGTTCAAGCGCCATCTAC” the binding signal was 2.62 RPM ratio (pull-down/input). With “GATGATTGTTCTCCCAGCTGATGAATTTGCATTTTCGAGTAAACAAATTTTCCTAATCTTTCTGTTCAAGCGCCATCTAC” the binding signal was 1.61 RPM ratio (pull-down/input). “GATGATTGTTCTCCCAGCTGATGAATTGCAACAATCGAGTAAACAAATTTTCCTAATCTTTCTGTTCAAGCGCCATCTAC” was tested, and the binding signal was 1.91 RPM ratio (pull-down/input). For “GATGATTGTTCTCCCAGCTGATGAATTTTCACATTCGAGTAAACAAATTTTCCTAATCTTTCTGTTCAAGCGCCATCTAC”, the binding signal was 0.987 RPM ratio (pull-down/input). For “GATGATTGTTCTCCCAGCTGATGAATTTCAGGTATCGAGTAAACAAATTTTCCTAATCTTTCTGTTCAAGCGCCATCTAC”, the binding signal was 0.919 RPM ratio (pull-down/input). In the case of “GATGATTGTTCTCCCAGCTGATGAATTTGTTATTTCGAGTAAACAAATTTTCCTAATCTTTCTGTTCAAGCGCCATCTAC”, the binding signal is reported as 2.17 RPM ratio (pull-down/input). For “GATGATTGTTCTCCCAGCTGATGAATTTCACTAGTCGAGTAAACAAATTTTCCTAATCTTTCTGTTCAAGCGCCATCTAC”, the binding signal was 0.76 RPM ratio (pull-down/input). “GATGATTGTTCTCCCAGCTGATGAATTGATTGTTTCGAGTAAACAAATTTTCCTAATCTTTCTGTTCAAGCGCCATCTAC” was tested, and the binding signal was 1.61 RPM ratio (pull-down/input). “GATGATTGTTCTCCCAGCTGATGAATTGTTGTGTTCGAGTAAACAAATTTTCCTAATCTTTCTGTTCAAGCGCCATCTAC” was tested, and the binding signal was 2.57 RPM ratio (pull-down/input). “GATGATTGTTCTCCCAGCTGATGAATTTCCCACTTCGAGTAAACAAATTTTCCTAATCTTTCTGTTCAAGCGCCATCTAC” was tested, and the binding signal was 0.889 RPM ratio (pull-down/input). For “GATGATTGTTCTCCCAGCTGATGAATTACTAATATCGAGTAAACAAATTTTCCTAATCTTTCTGTTCAAGCGCCATCTAC”, the binding signal was 1.73 RPM ratio (pull-down/input). With “GATGATTGTTCTCCCAGCTGATGAATTTGTTTCTTCGAGTAAACAAATTTTCCTAATCTTTCTGTTCAAGCGCCATCTAC” the binding signal was 1.7 RPM ratio (pull-down/input). “GATGATTGTTCTCCCAGCTGATGAATTTCTGACATCGAGTAAACAAATTTTCCTAATCTTTCTGTTCAAGCGCCATCTAC” was tested, and the binding signal was 0.96 RPM ratio (pull-down/input). In the case of “GATGATTGTTCTCCCAGCTGATGAATTACAGTTGTCGAGTAAACAAATTTTCCTAATCTTTCTGTTCAAGCGCCATCTAC”, the binding signal is reported as 1.46 RPM ratio (pull-down/input). With “GATGATTGTTCTCCCAGCTGATGAATTACACACATCGAGTAAACAAATTTTCCTAATCTTTCTGTTCAAGCGCCATCTAC” the binding signal was 1.48 RPM ratio (pull-down/input). For “GATGATTGTTCTCCCAGCTGATGAATTTCTGCAATCGAGTAAACAAATTTTCCTAATCTTTCTGTTCAAGCGCCATCTAC”, the binding signal was 1.1 RPM ratio (pull-down/input). “GATGATTGTTCTCCCAGCTGATGAATTGATAAAATCGAGTAAACAAATTTTCCTAATCTTTCTGTTCAAGCGCCATCTAC” was tested, and the binding signal was 1.14 RPM ratio (pull-down/input). With “GATGATTGTTCTCCCAGCTGATGAATTATATGAGTCGAGTAAACAAATTTTCCTAATCTTTCTGTTCAAGCGCCATCTAC” the binding signal was 0.962 RPM ratio (pull-down/input). “GATGATTGTTCTCCCAGCTGATGAATTTGGGATGTCGAGTAAACAAATTTTCCTAATCTTTCTGTTCAAGCGCCATCTAC” was tested, and the binding signal was 0.922 RPM ratio (pull-down/input). For “GATGATTGTTCTCCCAGCTGATGAATTTGGTTATTCGAGTAAACAAATTTTCCTAATCTTTCTGTTCAAGCGCCATCTAC”, the binding signal was 1.15 RPM ratio (pull-down/input).
